# PubChem BioAssay (NCI)
# The panel holds about 83,000 compounds, 20% with a hit somewhere; the sample as a whole holds those more often.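 Activity criterion: percent growth below 10, measured after cells in 96-well plates were exposed to a single compound concentration for 48 hours.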 Values without a mark were called inactive. Calls of active or inactive are those of the source.
# System: OVCAR-3 ovarian
# Assay: NCI-60 one-dose screen, 48 h (100 = growth as untreated, 0 = no growth, -100 = all killed)
# Conditions: 10 µM unless noted
# Description: Growth inhibition of the OVCAR-3 human tumor cell line is measured as a screen for anti-cancer activity. Cells are grown in 96 well plates and exposed to the test compound for 48 hours. Compounds are tested at a single concentration, which is 10^-5 M for most compounds. The reported endpoint is percent growth (GI% or GIPRCNT), where numbers from 0 - 100% represent growth inhibition, and numbers from -100% - 0 represent cell death. For example, a value of 40 represents 60% growth inhibition. A value of 0 means no net growth occurred over the course of the experiment. A value of -40 indicates 40% of cells at the beginning of the experiment died by the end of the experiment. A value of -100 means all cells are dead at the end of the experiment.
# NCI-60 Human Tumor Cell Lines Screen was performed using the standard one-dose NCI protocol, which is described in more detail at https://dtp.cancer.gov/discovery_development/nci-60/default.htm.
# Compounds with GIPRCNT values below 10 were considered active. Activity score was based on GIPRCNT using the following formula: […]
# Score is 0 for GIPRCNT values of 100 or above, 50 for GIPRCNT values of 0, and 100 for GIPRCNT values of -100.
row,SMILES,growth
1,Fc1ccc2[nH]cc(SSc3c[nH]c4ccc(F)cc34)c2c1,50.5%
2,COc1cc(-c2nn(C)nc2-c2cc3ccccc3s2)cc(OC)c1OC,0.446% (active)
3,Cc1cc(N2CCCCC2)nc(NC2CCCC(Nc3ccnc4cc(Cl)ccc34)C2)n1 (stereo not given),-69% (active)
4,COc1cc(-c2nc3ccccc3[nH]2)ccc1OCc1nnc(-c2ccc(CC(C)C)cc2)o1,95.2%
5,N#C/C(=C\c1ccc(-c2ccc(Cl)c(Cl)c2)o1)c1nc(-c2ccco2)cs1,81.1%
6,O=C1c2cc3c(cc2-c2c1c1ccc(F)cc1c(=O)n2C[C@H](O)[C@@H](O)[C@H](O)CO)OCO3,-20.3% (active)
7,COc1cccc(/C=C2\SC(=Nc3ccc(NC(C)=O)cc3)NC2=O)c1OC,111%
8,FC(F)(F)c1ccc(-c2cn3nc(-c4c[nH]c5ccc(Br)cc45)sc3n2)cc1,107%
9,COc1cccc(-c2nc(SCC(=O)Nc3ccc(C(=O)/C=C/c4ccc(OC)c(OC)c4)cc3)[nH]c(=O)c2C#N)c1,83.6%
10,OCCN1CCN(c2nc(Nc3ccc(-c4nc5ccccc5[nH]4)cc3)c3cn[nH]c3n2)CC1,-82.3% (active)
11,c1ccc2[nH]c(-c3ccc(Nc4nc(N5CCCC5)nc5[nH]ncc45)cc3)nc2c1,-53.1% (active)
12,O=C1c2cc3c(cc2-c2c1c1cc(F)c(F)cc1c(=O)n2CCCn1ccnc1)OCO3,-7.17% (active)
13,COc1cc2nc(N3CCCC3)nc(NCC3CCCCC3)c2cc1OC,13.1%
14,COc1ccc(-c2n[nH]nc2-c2csc3ccccc23)cc1OC,11.9%
15,COc1ccc(S(=O)(=O)N2CCN(C)CC2)cc1NC(=O)c1[nH]c(C)c2c1CCCCC2=O,66.6%
16,CC1C(/C=N/Nc2ccccc2)C(C#N)(C#N)C1(C#N)C#N (stereo not given),86.2%
17,Cc1nn(-c2ccc(F)cc2)c2ncnc(Nc3ccc(NC(=O)Nc4ccc(Cl)c(C(F)(F)F)c4)cc3)c12,-4.21% (active)
18,COc1ccc2c(c1)c(-c1nonc1-c1cn(C)c3ccccc13)cn2C,3.08% (active)
19,O=c1nc2oc3ccc4ccccc4c3cc-2s1,6% (active)
20,Cc1cc(NS(=O)(=O)c2ccc(-c3cnc(C4CC4)o3)cc2)ccc1Cl,-20.9% (active)

row,SMILES,growth
1,COC(=O)c1ccc(Cn2cnc3c(N)ncnc32)cc1,118%
2,COc1ccc2c(c1)C(=O)/C(=C/c1ccccn1)CC2,62.1%
3,CCCSc1ccc2nc(NC(=O)OC)[nH]c2c1,-32.1% (active)
4,C=CC(COC(c1ccccc1)(c1ccccc1)c1ccccc1)N(CC)CC (stereo not given),71.9%
5,Nc1ccn(-c2ccc(Br)cc2)c(=O)n1,48%
6,COc1ccc(CN2c3ccccc3Sc3ccccc32)cc1O,7.47% (active)
7,O=C1/C(=C/c2ccc(OCCCOc3ccc(Cl)cc3)cc2)N=C2SCCCN12,71.3%
8,CCN=C1C=CC(=C(c2ccc(N)cc2)c2ccc(N(CC)CC)c(C)c2)C=C1,-28.9% (active)
9,COc1cc2c(cc1OC)C(Sc1ccc(SC)cc1)c1c(nc(N)c(C#N)c1N)O2 (stereo not given),-88.7% (active)
10,CSc1ccc(SC2c3ccc(C)cc3Oc3nc(N)c(C#N)c(N)c32)cc1 (stereo not given),-94.7% (active)
11,O=C(COc1cccc(/C=C2\COc3ccc(Cl)cc3C2=O)c1)c1ccc(Cl)cc1,87.4%
12,COc1cc2c(cc1-c1c(C)noc1C)ncc1nc(C3CCOCC3)n([C@H](C)COC(F)F)c12,35.2%
13,COc1cc(/C=C/C(=O)c2c(C)oc3nc[nH]c(=O)c23)cc(OC)c1OC,77.8%
14,O=C(Cc1ccccc1Nc1c(Cl)cccc1Cl)NN1C(=O)/C(=C/c2ccc(Br)cc2)SC1=S,109%
15,C#Cc1cccc(NC(=O)c2ccccc2NC(=O)CCl)c1,90.6% [8.25 µM]
16,C=CC(=O)Nc1cccc(Nc2nc(SC)nc(-c3cccc([N+](=O)[O-])c3)c2C#N)c1,19.9%
17,O=C(COc1ccc(-c2nc3cc(Cl)c(Cl)cc3[nH]2)cc1)N=Nc1c(O)[nH]c2ccccc12,-54.9% (active)
18,COC(=O)c1ccc2oc(NC(=O)c3ccc(Nc4ccc([N+](=O)[O-])cc4C)c([N+](=O)[O-])c3)nc2c1,105%
19,Clc1ccc2c(NCCCCNc3nc(N4CCCCC4)nc4ccccc34)ccnc2c1,-27.3% (active)
20,O=C1NC(=S)NC(=O)C1CC(=O)n1c(-c2ccccc2)nc2ccccc21,103%
